# According to PubChem BioAssay (EPA / NIEHS):
# Calls of active or inactive are those of the source. How the source made its calls: active means hit-call score of the fitted dose curve at least 0.9, where 1 is the maximum; inactive means score below 0.9.
# Assay: CCTE_Mundy_HCI_Cortical_Synap_Neur_Matur_SynapseCount: CCTE's Synaptogenesis and Neurite Maturation Assay in rat cortical cells for Synapse Count, Mundy Lab (AID 2284218)
# Description: CCTE_Mundy_HCI_Cortical_Synap&Neurite_Matur is a multiplexed, cell-based-readout assay that uses rat primary cortical cells with measurements taken at 288.33 hours after chemical dosing in a microplate: 96-well plate.CCTE_Mundy_HCI_Cortical_Synap_Neur_Matur_SynapseCount is one of eight components of the CCTE_Mundy_HCI_Cortical_Synap&Neurite_Matur assay. It measures synaptogenesis and neurite maturation related to number of synapses per neuron using High Content Imaging of fluorescently labelled markers.[…] Using a type of morphology reporter, loss -of-signal activity can be used to understand developmental effects.
# Cells are plated onto 96 well plates and allowed 2 hr for attachment to the substrate. At days in vitro (DIV) 5, Cytosine Arabinoside (AraC) is added to arrest glial cell growth. Chemicals are dosed and a media change is performed at DIV 7 of differentiation and is continued through DIV 12 when the experiment is terminated. Cells are fixed with […] and Hoechst Dye. Cells are stained using Millipore Mouse anti-MAP2MAB3418 (1:800) and Millipore Rabbit anti-Synaptophysinsc-1750 (1:250) primary antibodies and Alexa Fluor-488 goat anti-mouse and AlexaFluor-546 goat anti-rabbit secondary antibodies to label neuronal cell nuclei, synapses and neurites. A Cellomics ArrayScan VTi HCS Reader is used for automated image acquisition and analysis of neurite outgrowth.
SMILES,outcome,AC50
[Cl-].[Cl-].[NH2-].[NH2-].[Pt+4],inactive,
CC1(C)S[C@@H]2[C@H](NC(=O)[C@H](N)c3ccc(O)cc3)C(=O)N2[C@H]1C(=O)O,inactive,
CN(C)CCC(c1ccc(Cl)cc1)c1ccccn1 (stereo unspecified),inactive,
NC(N)=Nc1nc(CSCCC(N)=NS(N)(=O)=O)cs1,inactive,
C[C@H](CS)C(=O)N1CCC[C@H]1C(=O)O,inactive,
Cc1c(O)cccc1C(=O)N[C@@H](CSc1ccccc1)[C@H](O)CN1C[C@H]2CCCC[C@H]2C[C@H]1C(=O)NC(C)(C)C,,3.11 µM (active)
CNCCC(Oc1ccc(C(F)(F)F)cc1)c1ccccc1 (stereo unspecified),,9.16 µM (active)
CC1(C)S[C@@H]2[C@H](NC(=O)[C@H](N)c3ccccc3)C(=O)N2[C@H]1C(=O)O,inactive,
CC(C)(C)NCC(O)c1cc(O)cc(O)c1 (stereo unspecified),inactive,
CN(C)C(=O)C(CCN1CCC(O)(c2ccc(Cl)cc2)CC1)(c1ccccc1)c1ccccc1,,3.43 µM (active)
C[C@@H]1C[C@H]2[C@@H]3CCC4=CC(=O)C=C[C@]4(C)[C@@]3(F)[C@@H](O)C[C@]2(C)[C@@]1(O)C(=O)CO,inactive,
